# Results taken from PubChem BioAssay (NCATS).
# Inconclusive results are not listed. A call without a number means that no potency is given here. A number with no mark means an inactive call. Active and inactive are the calls of the source. Calls follow the shape of the dose curve; as a rule, active = well fitted inhibition curve with a large enough effect; inconclusive = small, poorly fitted or top-dose-only effect; inactive = no such curve, though single readings can be large or run the other way.
# Test: NS1 protein of Zika virus - qHTS assay to identify small molecule inhibitors in human HEK 293 cells (AID 1347053); also: nearly all actives have a fitted effect of over 55% in size
# Settings: HEK293 ZIKV MR766 infection, NS1 TR-FRET, 24 h; series mostly up to 46.1 µM
# Procedure, shortened: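 HEK 293 cells pretreated with compound for 1 h, then infected with ZIKV MR766 (MOI 0.5) for 24 h at 37 C. NS1 detected by TR-FRET with two anti-NS1 antibodies; normalized to uninfected (0%) and infected (100%) wells.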
Structure (SMILES),Potency,"activity change, negative = inhibition"
CN(C)CCN1C(=O)c2ccccc2N(C)c2ccccc21,inactive,
NCCNc1cccc2ccccc12,inactive,
CCCCCCCC/C=C\CCCCCCCCN,inactive,
COc1ccc2c(c1)c1c3n2CCN(C)C3=NCC1,inactive,
Cc1c(-c2ccccc2)oc2c(C(=O)OCCN3CCCCC3)cccc2c1=O,inactive,
CC[N+](C)(CC)CCOC(=O)C(O)(c1ccccc1)C1CCCCC1 (stereo unspecified),inactive,
CC(=O)N[C@@H](CCC(=O)O)C(=O)O,inactive,
Cc1cc(NS(=O)(=O)c2ccc(N)cc2)nc(C)n1,inactive,
O=C(O)C1(C(=O)O)CCC1.[NH2-].[NH2-].[Pt+2],inactive,
CC1(COc2ccc(CC3SC(=O)NC3=O)cc2)CCCCC1 (stereo unspecified),inactive,
Cc1ccc(S(=O)(=O)NC(=O)NC2CCCC2)cc1,inactive,
CCOc1cc(OCC)c(C(=O)CCC(=O)O)cc1OCC,inactive,
COc1ccc(/C=N/NC(=O)c2ccncc2)cc1OC,inactive,
N=C(N)N1CCc2ccccc2C1,,-16.4% [at 4.81 µM]
Cc1cc(C)cc(OCC2CNC(=O)O2)c1 (stereo unspecified),inactive,
CC(C)(C)NC[C@H](O)COc1cccc2c1CCCC2=O,inactive,
O=C(Nc1cccc(C2=NCCN2)c1)Nc1cccc(C2=NCCN2)c1,inactive,
CCCCCCCCCCCCCCCCO,inactive,

Structure (SMILES),Potency,"activity change, negative = inhibition"
CCOC(=O)Nc1ccc2c(c1)N(C(=O)CCN1CCOCC1)c1ccccc1S2,inactive,
NS(=O)(=O)c1cc(C(=O)O)cc(N2CCCC2)c1Oc1ccccc1,inactive,
CC(CNC1CCCCC1)OC(=O)c1ccccc1 (stereo unspecified),inactive,
CCCCN1C[C@H](O)[C@@H](O)[C@H](O)[C@H]1CO,inactive,
Cc1cccc(C)c1NC(=O)CN1CCCCCC1,inactive,
CCC(Cc1c(I)cc(I)c(N)c1I)C(=O)O (stereo unspecified),inactive,
CC(C)CCCC(C)N (stereo unspecified),inactive,
O=C(Nc1ccc([N+](=O)[O-])cc1)Nc1ccc([N+](=O)[O-])cc1,inactive,
C#C[C@]1(O)CC[C@H]2[C@@H]3CCC4=CC(=O)CC[C@@H]4[C@H]3CC[C@@]21CC,inactive,
Cc1cccc(C)c1NC(=O)c1ccccc1C(=O)O,inactive,
CCN(CC)CCOC(=O)C1(c2ccccc2)CCCC1,inactive,
CC1(C)OC[C@@H]2O[C@@]3(C(=O)O)OC(C)(C)O[C@H]3[C@@H]2O1,inactive,
CCCCCCCCCCCCCCCC(=O)O,inactive,
CN1CCN(c2c(F)cc3c(=O)c(C(=O)O)cn4c3c2SCC4)CC1,inactive,
OC[C@H]1O[C@@H](Oc2ccc(O)cc2)[C@H](O)[C@@H](O)[C@@H]1O,inactive,
CC(=O)Nc1ccc(CC(=O)O)cc1,inactive,
Oc1ccccc1C=NCc1ccccc1,inactive,
CC1CCc2c(N3CCC(O)CC3)c(F)cc3c(=O)c(C(=O)O)cn1c23 (stereo unspecified),inactive,
